According to paper PMC11006913:
Residue numbers refer to the chain shown, from its start.

Legend:
Test in all cases: PBM; 200 nM protein, PBS
Conditions in all cases: dsDNA, one strand shown
[1] = biological target: HOXB9 (Homo sapiens, UniProt P17482 171-250, T197M)
[2] = biological target: HOXC9 (Homo sapiens, UniProt P31274 178-260, K195R)
[3] = biological target: T1, PAX4 (Homo sapiens, UniProt O43316 9-242, R200K)
T1 sequence: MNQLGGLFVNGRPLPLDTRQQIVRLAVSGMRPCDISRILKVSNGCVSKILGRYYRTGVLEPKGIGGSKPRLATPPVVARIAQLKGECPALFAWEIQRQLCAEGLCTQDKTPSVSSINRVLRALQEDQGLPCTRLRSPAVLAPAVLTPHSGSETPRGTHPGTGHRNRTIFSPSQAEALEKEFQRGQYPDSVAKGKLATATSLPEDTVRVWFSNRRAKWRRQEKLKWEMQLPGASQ

[4] = biological target: T2, PAX4 (Homo sapiens, UniProt O43316 9-242)
T2 sequence: T1 sequence with K192R

[5] = biological target: HOXB9 (Homo sapiens, UniProt P17482 171-250)
[6] = biological target: HOXC9 (Homo sapiens, UniProt P31274 178-260)
[7] = biological target: HOXC9 (Homo sapiens, UniProt P31274 178-260, R193K)
[8] = biological target: T3, PAX4 (Homo sapiens, UniProt O43316 9-242, F177V)
T3 sequence: T1 sequence with F169V, K192R

[9] = biological target: HOXC10 (Homo sapiens, UniProt Q9NYD6 254-340, K271E)
[10] = biological target: T4, PAX4 (Homo sapiens, UniProt O43316 9-242, F177Y)
T4 sequence: T1 sequence with F169Y, K192R

[11] = biological target: HOXB9 (Homo sapiens, UniProt P17482 171-250, R186Q)
[12] = biological target: HOXC9 (Homo sapiens, UniProt P31274 178-260, R222W)
[13] = biological target: T5, PAX4 (Homo sapiens, UniProt O43316 9-242, R227W)
T5 sequence: T1 sequence with K192R, R219W

[14] = biological target: HOXA2 (Homo sapiens, UniProt O43364 129-215, Y150S)
[15] = biological target: HOXA2 (Homo sapiens, UniProt O43364 129-215)
[16] = biological target: T6, VENTX (Homo sapiens, UniProt O95231 78-163)
T6 sequence: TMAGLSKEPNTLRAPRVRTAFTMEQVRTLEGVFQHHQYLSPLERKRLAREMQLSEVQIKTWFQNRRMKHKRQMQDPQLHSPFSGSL

[17] = biological target: VAX1 (Homo sapiens, UniProt Q5SQQ9 86-172)
VAX1, sequence (Q5SQQ9 86-172): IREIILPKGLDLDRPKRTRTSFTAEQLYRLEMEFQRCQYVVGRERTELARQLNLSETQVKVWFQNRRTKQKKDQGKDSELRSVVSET

HOXA2 (Homo sapiens, UniProt O43364 129-215), sequence (O43364 129-215): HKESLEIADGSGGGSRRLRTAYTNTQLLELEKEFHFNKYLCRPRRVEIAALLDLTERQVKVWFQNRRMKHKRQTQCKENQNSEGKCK
HOXA2 (Homo sapiens, UniProt O43364 129-215, Y150S), sequence (O43364 129-215 Y150S): as the sequence (O43364 129-215) above, with Y22S counted along it
HOXC9 (Homo sapiens, UniProt P31274 178-260, R193K), sequence (P31274 178-260 R193K): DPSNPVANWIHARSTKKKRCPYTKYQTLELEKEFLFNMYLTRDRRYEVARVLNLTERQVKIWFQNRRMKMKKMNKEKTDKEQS
HOXC9 (Homo sapiens, UniProt P31274 178-260, R222W), sequence (P31274 178-260 R222W): as the sequence (P31274 178-260 R193K) above, with K16R, R45W counted along it
HOXC9 (Homo sapiens, UniProt P31274 178-260), sequence (P31274 178-260): as the sequence (P31274 178-260 R193K) above, with K16R counted along it
HOXC9 (Homo sapiens, UniProt P31274 178-260, K195R), sequence (P31274 178-260 K195R): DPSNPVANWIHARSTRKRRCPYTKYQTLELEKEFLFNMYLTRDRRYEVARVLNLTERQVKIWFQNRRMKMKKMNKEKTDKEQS
HOXB9 (Homo sapiens, UniProt P17482 171-250, T197M), sequence (P17482 171-250 T197M): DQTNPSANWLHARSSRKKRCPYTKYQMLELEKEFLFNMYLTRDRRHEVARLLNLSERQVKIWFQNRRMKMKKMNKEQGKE
HOXC10, sequence (Q9NYD6 254-340 K271E): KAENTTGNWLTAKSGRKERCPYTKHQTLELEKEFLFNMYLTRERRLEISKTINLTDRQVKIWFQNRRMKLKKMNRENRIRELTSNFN
HOXB9 (Homo sapiens, UniProt P17482 171-250), sequence (P17482 171-250): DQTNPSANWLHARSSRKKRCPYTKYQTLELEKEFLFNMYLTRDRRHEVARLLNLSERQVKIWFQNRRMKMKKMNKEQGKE
HOXB9 (Homo sapiens, UniProt P17482 171-250, R186Q), sequence (P17482 171-250 R186Q): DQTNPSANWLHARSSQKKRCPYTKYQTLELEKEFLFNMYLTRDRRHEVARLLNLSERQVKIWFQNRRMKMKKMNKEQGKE

In the case of AATTAAAT, the binding signal [1] was 10 upbm affinity estimate (log intensity, higher = more binding, comparable within an allelic series), the binding signal [2] was 12.5 upbm affinity estimate (log intensity, higher = more binding, comparable within an allelic series) and the binding signal [3] was 11.8 upbm affinity estimate (log intensity, higher = more binding, comparable within an allelic series). The binding signal [4] was 12.3 upbm affinity estimate (log intensity, higher = more binding, comparable within an allelic series), the binding signal [5] was 11.8 upbm affinity estimate (log intensity, higher = more binding, comparable within an allelic series) and the binding signal [6] was 12.5 upbm affinity estimate (log intensity, higher = more binding, comparable within an allelic series). The binding signal [7] was 12.6 upbm affinity estimate (log intensity, higher = more binding, comparable within an allelic series), the binding signal [8] was 10.8 upbm affinity estimate (log intensity, higher = more binding, comparable within an allelic series) and the binding signal [9] was 11.9 upbm affinity estimate (log intensity, higher = more binding, comparable within an allelic series). The binding signal [10] was 11.3 upbm affinity estimate (log intensity, higher = more binding, comparable within an allelic series), the binding signal [11] was 11.5 upbm affinity estimate (log intensity, higher = more binding, comparable within an allelic series) and the binding signal [12] was 11.2 upbm affinity estimate (log intensity, higher = more binding, comparable within an allelic series). The binding signal [13] was 11.1 upbm affinity estimate (log intensity, higher = more binding, comparable within an allelic series).

CCCAGGCG was tested, and the binding signal [2] was 9.48 upbm affinity estimate (log intensity, higher = more binding, comparable within an allelic series), the binding signal [6] was 9.7 upbm affinity estimate (log intensity, higher = more binding, comparable within an allelic series) and the binding signal [7] was 9.62 upbm affinity estimate (log intensity, higher = more binding, comparable within an allelic series). The binding signal [12] was 9.63 upbm affinity estimate (log intensity, higher = more binding, comparable within an allelic series), the binding signal [14] was 10.5 upbm affinity estimate (log intensity, higher = more binding, comparable within an allelic series) and the binding signal [15] was 7.13 upbm affinity estimate (log intensity, higher = more binding, comparable within an allelic series).

In the case of CCCAATTA, the binding signal [16] was 12.4 upbm affinity estimate (log intensity, higher = more binding, comparable within an allelic series), the binding signal [3] was 11.6 upbm affinity estimate (log intensity, higher = more binding, comparable within an allelic series) and the binding signal [4] was 12.1 upbm affinity estimate (log intensity, higher = more binding, comparable within an allelic series). The binding signal [8] was 10.4 upbm affinity estimate (log intensity, higher = more binding, comparable within an allelic series), the binding signal [10] was 10.8 upbm affinity estimate (log intensity, higher = more binding, comparable within an allelic series) and the binding signal [17] was 12.7 upbm affinity estimate (log intensity, higher = more binding, comparable within an allelic series). For the same sequence, the binding signal [13] was 10.7 upbm affinity estimate (log intensity, higher = more binding, comparable within an allelic series).

For AATTAGCA, the binding signal [3] was 11.6 upbm affinity estimate (log intensity, higher = more binding, comparable within an allelic series), the binding signal [4] was 12.1 upbm affinity estimate (log intensity, higher = more binding, comparable within an allelic series) and the binding signal [8] was 10.5 upbm affinity estimate (log intensity, higher = more binding, comparable within an allelic series). For the same sequence, the binding signal [10] was 10.9 upbm affinity estimate (log intensity, higher = more binding, comparable within an allelic series), the binding signal [13] was 10.9 upbm affinity estimate (log intensity, higher = more binding, comparable within an allelic series) and the binding signal [14] was 10.8 upbm affinity estimate (log intensity, higher = more binding, comparable within an allelic series). The binding signal [15] was 12.1 upbm affinity estimate (log intensity, higher = more binding, comparable within an allelic series).

With CCAATTAG the binding signal [16] was 13.1 upbm affinity estimate (log intensity, higher = more binding, comparable within an allelic series), the binding signal [3] was 11.7 upbm affinity estimate (log intensity, higher = more binding, comparable within an allelic series) and the binding signal [4] was 12.2 upbm affinity estimate (log intensity, higher = more binding, comparable within an allelic series). For the same sequence, the binding signal [8] was 10.4 upbm affinity estimate (log intensity, higher = more binding, comparable within an allelic series), the binding signal [10] was 10.8 upbm affinity estimate (log intensity, higher = more binding, comparable within an allelic series) and the binding signal [17] was 13.1 upbm affinity estimate (log intensity, higher = more binding, comparable within an allelic series). The binding signal [13] was 10.8 upbm affinity estimate (log intensity, higher = more binding, comparable within an allelic series), the binding signal [14] was 10.8 upbm affinity estimate (log intensity, higher = more binding, comparable within an allelic series) and the binding signal [15] was 12.1 upbm affinity estimate (log intensity, higher = more binding, comparable within an allelic series).

With GCCAATTA the binding signal [16] was 12.5 upbm affinity estimate (log intensity, higher = more binding, comparable within an allelic series) and the binding signal [17] was 12.8 upbm affinity estimate (log intensity, higher = more binding, comparable within an allelic series).

In the case of ATTAATGC, the binding signal [3] was 11.7 upbm affinity estimate (log intensity, higher = more binding, comparable within an allelic series), the binding signal [4] was 12.1 upbm affinity estimate (log intensity, higher = more binding, comparable within an allelic series) and the binding signal [8] was 10.4 upbm affinity estimate (log intensity, higher = more binding, comparable within an allelic series). For the same sequence, the binding signal [10] was 11 upbm affinity estimate (log intensity, higher = more binding, comparable within an allelic series) and the binding signal [13] was 10.9 upbm affinity estimate (log intensity, higher = more binding, comparable within an allelic series).
